Compound activity (PubChem)
Most compounds without a hit are left out; they make up all but 0.9% or so of the library.
gsp antag – antagonizes gsp, the McCune-Albright syndrome mutation | gsp-mutant cells, cAMP HTRF, 30 min | Potency, µM (series often up to 76.9 µM), for the others: at the highest dose activity change, negative = inhibition, actives largely listed as inhibitors | actives 0.4% (n = 340,000) | AID 624288; calls by dose curve; cell line not stated here;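 note: intracellular cAMP measured with PDE inhibitor Ro 20-1724 present during compound exposure; potency is the fitted concentration of half-maximal effect; % is set by controls: 0 for no effect and ±100 for the full control effect; nearly all actives have a fitted effect of over 65% in size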
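G418-selected cells were plated in DMEM/10% FBS for 16-24 h at 37C, then treated with compounds plus the PDE inhibitor […] (300 uM solution added) for 30 min at 37C. Intracellular cAMP was measured by HTRF after 30 min lysis at room temperature.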
RXFP1 agonist – RXFP1 (human) receptor agonism. Q9HBX9. HEK293T-RXFP1 cAMP TR-FRET, 30 min; response scale: percent of porcine relaxin response, buffer zero. Potency, µM (top dose mostly 57.5 µM), inactives show at the highest dose activation, hits mostly activators. actives 0.3% (n = 370,000); active = well fitted activation curve with a large enough effect; inconclusive = small, poorly fitted or top-dose-only effect; note: potency is the fitted concentration of half-maximal effect; % is set by controls: 0 for no effect and ±100 for the full control effect; nearly all actives have a fitted effect of over 60% in size
Target sequence (Q9HBX9 whole entry, looked up): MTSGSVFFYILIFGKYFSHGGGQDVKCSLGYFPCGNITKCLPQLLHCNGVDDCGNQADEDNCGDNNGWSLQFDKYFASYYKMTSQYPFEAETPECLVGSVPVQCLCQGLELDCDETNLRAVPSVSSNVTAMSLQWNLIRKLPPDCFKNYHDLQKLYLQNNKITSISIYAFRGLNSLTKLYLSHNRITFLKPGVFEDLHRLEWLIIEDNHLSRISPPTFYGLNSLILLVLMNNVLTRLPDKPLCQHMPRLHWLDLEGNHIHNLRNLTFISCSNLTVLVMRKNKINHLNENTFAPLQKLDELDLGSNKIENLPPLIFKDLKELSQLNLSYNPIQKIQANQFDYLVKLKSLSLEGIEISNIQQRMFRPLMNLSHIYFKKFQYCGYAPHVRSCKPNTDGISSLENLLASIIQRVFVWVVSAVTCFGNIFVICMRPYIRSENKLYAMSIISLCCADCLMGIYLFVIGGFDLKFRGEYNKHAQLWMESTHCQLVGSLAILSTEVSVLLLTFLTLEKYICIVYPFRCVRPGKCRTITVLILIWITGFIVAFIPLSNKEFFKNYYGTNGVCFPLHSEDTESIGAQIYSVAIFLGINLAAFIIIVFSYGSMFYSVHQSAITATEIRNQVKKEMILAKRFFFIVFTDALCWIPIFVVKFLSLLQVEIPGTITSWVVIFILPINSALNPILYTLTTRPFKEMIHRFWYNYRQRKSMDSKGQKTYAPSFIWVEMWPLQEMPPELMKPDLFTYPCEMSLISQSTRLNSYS
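cAMP rise read by TR-FRET after 30 min, 37C compound exposure (up to 58 uM) in RXFP1-transfected HEK293 cells with Ro 20174 present. EC50 from Hill-equation fits, with 29 nM porcine relaxin as 100% and buffer as basal.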
gsp agonist – activates gsp, the McCune-Albright syndrome mutation | gsp mutant cells, cAMP HTRF, 30 min | AID 624287 | actives 0.13% (n = 340,000) | Potency, µM (highest dose often 76.9 µM), inactives show top-dose activation (cAMP increase), actives largely listed as activators; active = well fitted activation curve with a large enough effect; inconclusive = small, poorly fitted or top-dose-only effect, or another doubt; inactive = no such curve, though single readings can be large or run the other way; cell line not stated here;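 note: phosphodiesterase inhibitor Ro 20-1724 added with compounds to block cAMP breakdown; potency is the fitted concentration of half-maximal effect; nearly all actives have a fitted effect of over 60% in size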
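Cells in DMEM/10% FBS with G418 were pretreated with compounds in DMSO plus […] (300 uM stock) for 30 min at 37C. cAMP was measured by HTRF (cAMP-d2 plus anti-cAMP antibody-K) after 30 min at room temperature.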
RXFP1 antag – RXFP1 (human) relaxin receptor antagonism; Q9HBX9; HEK293-RXFP1, relaxin-stimulated cAMP HTRF, 30 min; stronger effect = lower value; activity change, negative = inhibition, % at 57.5 µM; actives 0.59% (n = 350,000);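 active = activity change of -60% or lower, but not beyond a set lower limit; inconclusive = change between -60% and -40%, or beyond the set limit; inactive = change above -40%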; note: % is set by controls: 0 for no effect and ±100 for the full control effect
An asterisk follows results filed as active; [ ] = remark or other dose.

CCC(=O)c1ccc(OCC(=O)Nc2cccc(S(=O)(=O)N(C)c3ccccc3)c2)cc1 was read as gsp antag 28.2µM*, RXFP1 agonist -0.6%, gsp agonist -3.5% and RXFP1 antag 10.4.
For COc1cc2c(cc1OC)C(C)N(C(=O)c1cc3c(s1)-c1c(C)cccc1OC3)CC2 (centres undefined) the results were gsp antag 35.5µM*, RXFP1 agonist 3.5% and gsp agonist -69.7%.
For CCCCCC(=O)N1C[C@H](O)[C@@H](n2cc(C3CC3)nn2)C[C@@H]1c1ccc(OC)cc1 the results were gsp agonist 46.8% and RXFP1 antag -2.1.
`COc1ccc(CNC(=O)c2cc3ccccn3n2)cc1OC` gave RXFP1 agonist 5.2% and RXFP1 antag -5.5.
O=C(NC(Cc1c[nH]c2ccccc12)C(=O)Nc1ccc(F)c([N+](=O)[O-])c1)c1cccs1 (centres undefined) was read as gsp antag -2.0%, RXFP1 agonist -0.4%, gsp agonist 1.1% and RXFP1 antag -2.9.
CCOc1cccc(CNc2ccc(O)cc2)c1OCc1ccc(Cl)cc1Cl was read as gsp antag inconclusive, RXFP1 agonist 0.7%, gsp agonist 4.0% and RXFP1 antag inconclusive.
O=C(NN1CCCC1)NS(=O)(=O)c1ccc(Cl)cc1 was read as RXFP1 antag 10.0.
`Cc1ccc(NC(=O)CSc2ccccc2NC(=O)c2ccccc2Cl)cc1Cl` gave gsp antag 28.2µM*, RXFP1 agonist 2.3%, gsp agonist -16.6% and RXFP1 antag -0.2.
For Cc1nnc(SCCn2c(N3CCC(Cc4ccccc4)CC3)nc3c2c(=O)[nH]c(=O)n3C)s1 the results were gsp antag -16.3%, RXFP1 agonist -1.1%, gsp agonist -13.9%[15.4 µM] and RXFP1 antag -29.0.
Screening Cc1nc2ccc(NC(=O)c3ccc(Br)o3)cc2s1 returned gsp antag 1.0%, RXFP1 agonist -0.7%, gsp agonist -1.4%[15.4 µM] and RXFP1 antag -91.8*.
For O=C(COc1ccc2ccccc2c1)NNC(=O)Cc1cccc2ccccc12 the results were gsp antag -3.6%, RXFP1 agonist 4.2%, gsp agonist 0.0% and RXFP1 antag -15.3.
For Cc1ccc(S(=O)(=O)N2CCc3cc(C(=O)Nc4ccc(C)c(C)c4)ccc32)cc1 the results were RXFP1 agonist -4.2% and RXFP1 antag 2.6.
Screening CS(=O)(=O)N1CCC(N2CCN(Cc3ccc(F)cc3)C(=O)C2=O)CC1 returned RXFP1 agonist -0.2% and RXFP1 antag -5.9.
Screening Cc1c2cnn(CC(=O)NCCc3ccccc3)c(=O)c2c(C)n1Cc1ccccc1Cl returned RXFP1 agonist -1.3% and RXFP1 antag inconclusive.
`O=C(NNC(=S)Nc1ccccc1)c1cc(-c2cccnc2)nc2ccccc12` gave gsp antag -17.5%, RXFP1 agonist 2.2%, gsp agonist 1.0%[15.4 µM] and RXFP1 antag -60.7*.
CCCCN1C(C(=O)c2ccccc2)=C(OC(C)=O)c2ccccc2S1(=O)=O was read as RXFP1 agonist 2.7% and RXFP1 antag -62.8*.
Screening CC(C)(C)C(=O)COC(=O)c1ccc(N)c([N+](=O)[O-])c1 returned gsp antag 12.8%, RXFP1 agonist 1.1%, gsp agonist -15.4% and RXFP1 antag -2.2.
CSC1=NSC2=NC(=O)/C(=C\c3ccc(OC(=O)c4ccco4)cc3)C(=N)N12 was read as gsp antag inconclusive, RXFP1 agonist -0.7%, gsp agonist 1.9%[15.4 µM] and RXFP1 antag inconclusive.
For Cc1ccccc1S(=O)(=O)Cc1ccc(C(=O)NC2CC2)o1 the results were gsp antag 28.2µM*, RXFP1 agonist 1.2%, gsp agonist -6.0% and RXFP1 antag 6.3.
`Cc1nc(Nc2ccc(Cl)c(Cl)c2)sc1C(=O)Nc1ccccc1` gave gsp antag 50.1µM*, RXFP1 agonist 5.1%, gsp agonist 2.3% and RXFP1 antag -20.0.
`COc1cccc2c3c(c(=O)[nH]c12)CCC(C)(C)O3` gave gsp antag 5.9%, RXFP1 agonist 0.8%, gsp agonist -20.6% and RXFP1 antag -2.2.
Screening Nc1nonc1-n1nnc(C(=O)N/N=C/c2ccc(Br)cc2)c1-c1ccc2c(c1)OCO2 returned gsp antag inconclusive, RXFP1 agonist 0.2%, gsp agonist 18.2% and RXFP1 antag inconclusive.
Screening Nc1nonc1-n1nnc(C(=O)N/N=C/c2cccnc2)c1CSc1ccc(Cl)cc1 returned gsp antag 35.5µM*, RXFP1 agonist 0.9%, gsp agonist -7.0% and RXFP1 antag -64.8*.
Cc1cccc2nc(-c3cccnc3)c(Nc3ccc(C(C)C)cc3)n12 was read as RXFP1 agonist 0.5% and RXFP1 antag -87.5*.
Screening COc1cc(CN2CCc3nc(N4CCN(c5ncccn5)CC4)ncc3C2)cc(OC)c1OC returned RXFP1 agonist -1.6% and RXFP1 antag -28.6.
For O=C(NNC(=O)c1cccc(S(=O)(=O)N2CCN(c3ccccc3)CC2)c1)c1ccc(Cl)cc1 the results were gsp antag -8.5%, RXFP1 agonist -0.6% and gsp agonist 11.2µM*.
For COc1ccccc1N1CCN(CC(O)COc2cc(C)cc(C)c2)CC1 (centres undefined) the results were RXFP1 agonist -1.1% and RXFP1 antag -5.8.
For Cc1cc(C)cc(N2CCn3c2nc2c3c(=O)n(CCc3ccccc3)c(=O)n2C)c1 the results were RXFP1 agonist -0.4% and RXFP1 antag -8.6.
`COc1ccc(NC(=O)c2cn(CC(C)C)c(=O)c3cc(OC)c(OC)cc23)cc1Cl` gave RXFP1 agonist -2.0%.
For Cn1c2ccccc2c2nnc(SCC(=O)Nc3cccc(C(=O)O)c3)nc21 the results were gsp antag -11.8%, RXFP1 agonist 15.8µM*, gsp agonist 14.1µM* and RXFP1 antag 2.3.
For CC1C(=O)N(Cc2ccccc2F)c2ccccc2N1C(=O)c1c(F)cccc1F (centres undefined) the results were gsp antag inconclusive, RXFP1 agonist -1.0%, gsp agonist -19.3% and RXFP1 antag -10.5.
For COc1cc(/C=N/NC(=O)Cn2cnc3c2c(=O)n(C)c(=O)n3C)ccc1O the results were gsp antag 6.6%, RXFP1 agonist 15.8µM*, gsp agonist 22.4µM* and RXFP1 antag 41.2.
`CCN(CC)C(=O)CSc1nnc2c3ccccc3n(C)c2n1` gave gsp antag -9.4%, RXFP1 agonist inconclusive, gsp agonist 7.08µM* and RXFP1 antag 10.8.
Screening O=C(COc1ccc(/C=N/NC(=O)C(=O)N2CCCCC2)cc1)Nc1ccccc1Cl returned gsp antag -18.4%, RXFP1 agonist -1.1%, gsp agonist 3.0% and RXFP1 antag -73.1*.
For c1ccc2c(c1)[nH]c1c(N3CCSCC3)ncnc12 the results were gsp antag 14.1µM*, RXFP1 agonist 1.0%, gsp agonist 20.9% and RXFP1 antag 2.5.
`COc1ccc(-c2nc(NC(=O)c3ccc(OCC(=O)Nc4ccc(F)cc4)c(OC)c3)sc2C)cc1` gave gsp antag 47.2%, RXFP1 agonist 28.2µM*, gsp agonist inconclusive and RXFP1 antag -17.6.
`COc1ccc(N2CCN(S(=O)(=O)c3ccc4c(c3)C(C(C)C)C(=O)N4)CC2)cc1` (centres undefined) gave RXFP1 agonist -4.4% and RXFP1 antag -14.8.
CCN(CC)CCCCN1c2ccccc2Sc2ccccc21 was read as gsp antag 10.7%, RXFP1 agonist -1.0%, gsp agonist inconclusive and RXFP1 antag -63.5*.
